We go through 16 compounds from PubChem BioAssay (NCI).

Some test systems named below: SR leukemia; OVCAR-8 ovarian; OVCAR-5 ovarian; OVCAR-4 ovarian; SK-OV-3 ovarian; IGROV1 ovarian; OVCAR-3 ovarian; HS 578T breast; NCI/ADR-RES ovarian; RPMI-8226 leukemia.
Assay in all cases: NCI-60 one-dose screen, 48 h (100 = growth as untreated, 0 = no growth, -100 = all killed)
Common to all, as to conditions: 10 µM unless noted

This is part of a sample that, as a whole, favours compounds with a hit. Of some 83,000 tested, about 20% had one in any assay.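 Step 1: grow cells in 96-well plates. Step 2: add test compound at a single concentration. Step 3: incubate 48 h. Step 4: record percent growth.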 A number with no mark means an inactive call. Activity calls are given as the source filed them. How the source made its calls: active means growth percent below 10; inactive means the rest.

As for `N#C/C(=C\c1ccc(-c2ccc(F)cc2)o1)c1nc(-c2ccco2)cs1`, the growth in the test on SR leukemia is 86.3%; with OVCAR-8 ovarian, 102%; with OVCAR-5 ovarian, 65.1%; in the test on OVCAR-4 ovarian it was 19.2%; with SK-OV-3 ovarian, 103%; in the test on IGROV1 ovarian, 60%. Further, the growth in the test with OVCAR-3 ovarian was 105%; in the test on HS 578T breast it was 109%; with NCI/ADR-RES ovarian, 107%.

Regarding `CC1(c2ccccc2)OC1C(=O)O` (stereo not drawn), the growth with SR leukemia is 101%; in the test with RPMI-8226 leukemia, 108%; in the test on OVCAR-8 ovarian, 107%; in the test with OVCAR-4 ovarian, 112%; with SK-OV-3 ovarian, 117%; in the test on IGROV1 ovarian, 96.8%. Also, the growth with OVCAR-3 ovarian is 103%; in the test with HS 578T breast it was 109%; in the test on NCI/ADR-RES ovarian it was 94.5%.

Turning to `NC(=O)NCC1CCCCC1`, the growth was 99.4% with SR leukemia; 108% in the test with RPMI-8226 leukemia; 114% with OVCAR-8 ovarian; 102% in the test on OVCAR-4 ovarian; 109% with SK-OV-3 ovarian; 101% in the test with IGROV1 ovarian. Moreover, the growth is 112% in the test on HS 578T breast and 95.1% with NCI/ADR-RES ovarian.

Turning to `N#CC1=C(N)Oc2c(c(N)nn2-c2ccccc2)C1c1ccc(Cl)cc1` (stereo not drawn), the growth was 95.8% in the test on SR leukemia; 95.4% in the test on OVCAR-8 ovarian; 102% in the test with OVCAR-5 ovarian; 105% in the test with OVCAR-4 ovarian; 81.7% with SK-OV-3 ovarian; 84.5% in the test on IGROV1 ovarian. Further, the figures for the growth with OVCAR-3 ovarian, in the test with HS 578T breast and in the test with NCI/ADR-RES ovarian were 109%, 97% and 101%, respectively.

Regarding `COc1ccc2c(c1)C/C(=C\c1cc(-c3ccc4c(c3)OCO4)n[nH]1)C2=O`, the growth in the test on SR leukemia is 73.7%; in the test with RPMI-8226 leukemia, 45.8%; in the test with OVCAR-5 ovarian it was 98.3%; with OVCAR-4 ovarian, 90.9%; in the test on SK-OV-3 ovarian, 95.6%; in the test on IGROV1 ovarian, 99.1%. The growth was 71.3% in the test on OVCAR-3 ovarian, 99.4% in the test on HS 578T breast and 109% in the test with NCI/ADR-RES ovarian.

With `CC/C(=N/NC(N)=O)c1ccccc1`, the growth was 110% in the test with SR leukemia; 97.8% in the test on RPMI-8226 leukemia; 103% in the test on OVCAR-8 ovarian; 120% with OVCAR-4 ovarian; 116% in the test with SK-OV-3 ovarian; 108% in the test with IGROV1 ovarian. For the same compound, the figures for the growth in the test with OVCAR-3 ovarian, in the test on HS 578T breast and with NCI/ADR-RES ovarian were 109%, 104% and 104%, respectively.

As to `COc1ccc2nc(-c3cc(-c4cc(OC)c(OC)c(OC)c4)n[nH]3)[nH]c2c1`, the growth in the test on SR leukemia was 13.8%; with RPMI-8226 leukemia, -50.6% (active); in the test on OVCAR-5 ovarian, 58.8%; in the test on OVCAR-4 ovarian, -21.9% (active); with SK-OV-3 ovarian, 33.8%; with IGROV1 ovarian it was 18.7%. Further, the results for the growth with OVCAR-3 ovarian and in the test with NCI/ADR-RES ovarian were -29% (active) and -0.97% (active), respectively.

Consider `O=C(N/N=C\c1c(O)ccc2ccccc12)C1CC1`, for which the growth was 18.3% in the test on SR leukemia; 40.4% with RPMI-8226 leukemia; 33.1% in the test with OVCAR-8 ovarian; 90.9% in the test with OVCAR-5 ovarian; 44.9% in the test with SK-OV-3 ovarian; 24.3% in the test with IGROV1 ovarian. Further, the growth in the test on HS 578T breast was 74.6%; in the test with NCI/ADR-RES ovarian, 9.42% (active).

For the compound `c1ccc2[nH]c(-c3cc(-c4ccc5c(c4)OCO5)n[nH]3)nc2c1`, the growth was 28% with SR leukemia; 7.45% (active) with RPMI-8226 leukemia; 86.4% in the test with OVCAR-5 ovarian; 60.5% in the test on OVCAR-4 ovarian; 76.9% in the test on SK-OV-3 ovarian; 56.6% with IGROV1 ovarian. Moreover, the growth was 40.8% in the test with OVCAR-3 ovarian and 59.6% with NCI/ADR-RES ovarian.

Consider `COc1ccc(-c2cc(/C=C/C(=O)c3ccc(N)cc3)[nH]n2)cc1`, for which the growth in the test with SR leukemia is -20.2% (active); in the test with RPMI-8226 leukemia, -29.9% (active); in the test with OVCAR-5 ovarian it was 54.5%; in the test with OVCAR-4 ovarian it was 33.1%; with SK-OV-3 ovarian, -8.64% (active); in the test on IGROV1 ovarian it was 32.8%. The growth in the test on OVCAR-3 ovarian was -34.1% (active); with NCI/ADR-RES ovarian, 17.5%.

Regarding `CN(C)CCCCC(C(=O)CBr)(c1ccccc1)c1ccccc1`, the growth is 8.41% (active) in the test with SR leukemia; 25.8% in the test on OVCAR-8 ovarian; 45.2% with OVCAR-5 ovarian; 12.1% with OVCAR-4 ovarian; 79.1% in the test on SK-OV-3 ovarian; 44.4% in the test with IGROV1 ovarian. The growth with OVCAR-3 ovarian was -44% (active); in the test on HS 578T breast, 24.2%; in the test on NCI/ADR-RES ovarian it was 43.9%.

For the compound `CCC(c1ccc(OC)cc1)C(CC)c1ccc(O)c(CN2CCCCC2)c1` (stereo not drawn), the growth is -3.74% (active) in the test on SR leukemia; 5.83% (active) in the test on RPMI-8226 leukemia; 80.4% in the test with OVCAR-8 ovarian; 67.1% in the test on OVCAR-4 ovarian; 84.9% in the test with SK-OV-3 ovarian; 69.6% with IGROV1 ovarian. Besides, the growth was 73.9% in the test with OVCAR-3 ovarian, 79% with HS 578T breast and 60.9% in the test with NCI/ADR-RES ovarian.

On to `Cc1ccc(Nc2c(C(N)=O)cnc3ccc(S(=O)(=O)Nc4cc(C)on4)cc23)cc1`, for which the growth in the test with SR leukemia was 101%; in the test on RPMI-8226 leukemia it was 103%; in the test with OVCAR-8 ovarian, 97.9%; in the test with OVCAR-5 ovarian it was 99.5%; in the test with SK-OV-3 ovarian, 107%; with IGROV1 ovarian, 101%. The figures for the growth in the test on HS 578T breast and in the test on NCI/ADR-RES ovarian were 104% and 101%, respectively.

Regarding `CC(=O)OC(C)COc1ccc(-c2ccccc2)cc1` (stereo not drawn), the growth is 97.1% in the test with SR leukemia; 95.9% in the test on OVCAR-8 ovarian; 96.8% in the test with OVCAR-5 ovarian; 106% in the test with OVCAR-4 ovarian; 109% with SK-OV-3 ovarian; 112% with IGROV1 ovarian. In addition, the results for the growth with OVCAR-3 ovarian, in the test on HS 578T breast and in the test on NCI/ADR-RES ovarian were 107%, 103% and 118%, respectively.

Regarding `CN(CSc1ccc(Cl)cc1)c1ccc(CSc2ccc(Cl)cc2)cc1`, the growth was 18% with RPMI-8226 leukemia; 93.3% in the test on OVCAR-8 ovarian; 120% with OVCAR-5 ovarian; 67.9% with OVCAR-4 ovarian; 108% in the test with SK-OV-3 ovarian; 42.9% in the test with IGROV1 ovarian. Further, the results for the growth in the test with OVCAR-3 ovarian, in the test on HS 578T breast and in the test on NCI/ADR-RES ovarian were 62.6%, 93.3% and 91.7%, respectively.

On to `CC(c1ccccc1)N1C(=O)C(C2SC(=S)N(C(C)c3ccccc3)C2=O)SC1=S` (stereo not drawn), for which the growth in the test on SR leukemia was 41.4%; in the test on OVCAR-8 ovarian, 96.6%; in the test on OVCAR-5 ovarian, 98.8%; with OVCAR-4 ovarian, 97.2%; in the test on SK-OV-3 ovarian, 106%; with IGROV1 ovarian it was 76.5%. The growth in the test on OVCAR-3 ovarian was 76.8%; in the test with HS 578T breast it was 96%; in the test with NCI/ADR-RES ovarian it was 97.9%.
